Results: PubChem BioAssay (NCATS)
Records with an inconclusive call do not appear. The list shows a part of the results. Activity calls are given as the source filed them. Unless noted, calls follow the shape of the dose curve; as a rule, active = well fitted curve in either direction with a large enough effect (not every such curve was filed as active); inconclusive = small, poorly fitted or top-dose-only effect, or another doubt; inactive = flat fitted curve, though single readings scatter.

Experiments:
[1] = AP1 Signaling Pathway (AID 357); conditions: ME-180 AP-1-bla reporter, EGF-induced, beta-lactamase ratio, 5 h; at 7.69 µM (top of the series) unless noted;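 also: ME-180 reporter cells stimulated with EGF at its EC50 level; % is scaled to controls: 0 for no effect and ±100 for the full control effect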
Method in brief: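 Titration-series screen for positive or negative modulators of EC50 EGF-induced signaling in ME-180 cells carrying an AP-1-driven beta-lactamase reporter. After 5 hours at 37 degrees Celsius, CCF4 460nm/530nm emission ratio gave %Activity; AC50 values derived.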

[2] = target: Cytochrome P450 1A2 (Homo sapiens) (UniProt P05177); test: p450-cyp1a2 (AID 410; calls by dose curve; also: potency is read from the fitted curve at half-maximal effect;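 as to activity change, negative = inhibition: -100% = full effect of reference inhibitor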)
Method in brief: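 Human CYP1A2 (20nM) demethylated Luciferin-ME at its Km (100uM) in 100mM KPO4. After 10 min compound preincubation, NADPH regeneration ran the reaction 60 min at room temperature. Luciferin was read by luminescence, normalized to 57 uM furafylline.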

[3] = Stat Signaling Pathway (AID 446); conditions: ME-180 SIE beta-lactamase reporter, IL-6 stimulated, 5 h; at 7.69 µM (top of the series) unless noted;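 also: ME-180 cervical cancer cells given 40 pM IL-6 alongside compound; SIE-controlled beta-lactamase reporter measured as 460/530 nm FRET emission ratio; % is scaled to controls: 0 for no effect and ±100 for the full control effect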
Method in brief: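 ME-180 cells carrying a SIE-driven beta-lactamase reporter are stimulated with 40 pM IL-6 for 5 h at 37C in the presence of compound. The 460/530 nm FRET substrate ratio is read after 2.5 h at RT. Data are normalised to 300 pM IL-6 and to 125 nM JAK inhibitor controls.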

[4] = target: Glucocorticoid receptor (Homo sapiens) (UniProt P04150); test: GR-GFP Redistribution (AID 450;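 active = compounds whose dose series gives a full or clear partial fitted curve of increased nuclear translocation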; also: potency is read from the fitted curve at half-maximal effect); conditions: U2OS GR-GFP nuclear translocation, laser cytometry, 2 h
[5] = target: Glucocorticoid receptor (Homo sapiens) (UniProt P04150); test: GR-EFC Redistribution (AID 451; calls by dose curve; also: potency is read from the fitted curve at half-maximal effect); conditions: CHO-K1 GR-EFC translocation, beta-gal luminescence, 2 h
Method in brief: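 CHO-K1 cells expressing nuclear EA and GR-ED fragments of b-gal; compounds titrated up to 46 uM final, 2 h at 37 C. GR nuclear translocation read as complemented b-gal luminescence after 1 h RT detection.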

[6] = target: Mitogen-activated protein kinase 10 (Mus musculus) (UniProt Q61831); test: JNK3 AlphaScreen Assay (AID 530);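 also: kinase came from lysate of stimulated human HepG2 cells; signal reports phosphorylation of biotinylated GST-cJun 1-79 at Ser73 with 10 µM ATP; % is scaled to controls: 0 for no effect and ±100 for the full control effect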
Method in brief: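 qHTS format: compounds tested as titrations against IL-1beta/TNF-alpha-activated HepG2 lysate JNK3 with biotin-GST-cJun substrate and 10 uM ATP at room temperature. Loss of anti-phospho-cJun AlphaScreen signal indicates inhibition.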

[7] = target: 3',5'-cyclic-AMP phosphodiesterase 4B (Homo sapiens) (UniProt Q07343); test: qHTS Assay for Inhibitors of PDE-IV (AID 607; active = well fitted activation curve with a large enough effect in the main read-out, with a control signal flat, not every such curve was filed as active; also: % of control where 0% means no effect)
Method in brief: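 HEK293 ACTOne cells with CNG channel (1000/well), endogenous PDE4; membrane potential dye, compounds up to 22.9 uM final. Fluorescence Ex 535/Em 590; RO 20-1724 (100 uM final) as reference.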

[8] = target: Guanine nucleotide-binding protein G(i) subunit alpha-1 (Homo sapiens) (UniProt P63096); test: qHTS Assay for Inhibitors of RGS12 GoLoco Motif Activity (Green Fluorophore) (AID 879; active = well fitted curve in the direction sought with a large enough effect; an effect the other way counts as inactive or inconclusive;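 also: 0% = labeled peptide with Gαi1 and full inhibition = labeled peptide alone without protein; negative values mean loss of peptide binding seen as reduced polarization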)
Method in brief: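 Fluorescence polarization assay: 50 nM Gαi1 with 10 nM FITC-labeled RGS12 GoLoco peptide in 10 mM Tris pH 7.5, 150 mM NaCl, 0.1 mM GDP, 0.05% NP40, 10 min at room temperature with compound.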

[9] = target: Cytochrome P450 3A4 (Homo sapiens) (UniProt P08684); test: qHTS Assay for Inhibitors and Substrates of Cytochrome P450 3A4 (AID 884; active = well fitted curve in the direction sought with a large enough effect; an effect the other way counts as inactive or inconclusive; also: % is scaled to controls: 0 for no effect and ±100 for the full control effect; nearly all actives have a fitted effect of over 50% in size)
Method in brief: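 20 nM human CYP3A4 with 25 uM Luciferin-PPXE (at KM) in 200 mM KPO4, preincubated 10 min with compound; NADPH regeneration started a 60 min RT reaction. Luciferin detected by luminescence, normalized to 57 uM ketoconazole as full inhibition.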

[10] = target: Cytochrome P450 3A4 (Homo sapiens) (UniProt P08684); test: qHTS Assay for Activators of Cytochrome P450 3A4 (AID 885; active = well fitted curve in the direction sought with a large enough effect; an effect the other way counts as inactive or inconclusive; also: nearly all actives have a fitted effect of over 65% in size; also: potency is read from the fitted curve at half-maximal effect)
Method in brief: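 Human CYP3A4 (20 nM) with Luciferin-PPXE at 25 uM (its KM) in 200 mM KPO4; 10 min compound preincubation, then NADPH regeneration and 60 min reaction at RT. Luciferin read by luminescence; normalized to 57 uM ketoconazole full inhibition.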

[11] = qHTS Assay for Identification of Small Molecule Agonists for Thrombopoietin (TPO) Signaling Pathway (AID 917; active = well fitted curve in the direction sought with a large enough effect; an effect the other way counts as inactive or inconclusive; also: % is scaled to controls: 0 for no effect and ±100 for the full control effect)
Method in brief: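 Luminescence from a Glycoprotein IIb promoter–driven luciferase reporter served as read-out in murine Ba/F3 cells carrying the human TPO receptor. Cells, deprived of IL-3 overnight, received compounds with 26 pM TPO and were incubated 24 hrs at 37 C.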

[12] = target: Muscarinic acetylcholine receptor M1 (Rattus norvegicus) (UniProt P08482); test: qHTS Assay for Antagonists of Acetylcholine Muscarinic M1 Receptor: Kinetic Measurement of Intracellular Calcium Response (AID 943; active = well fitted curve in the direction sought with a large enough effect; an effect the other way counts as inactive or inconclusive; also: potency is read from the fitted curve at half-maximal effect; nearly all actives have a fitted effect of over 75% in size)
Method in brief: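 CHO cells stably expressing rat M1 were loaded with no-wash Fluo-4 dye for 1 h at 37C, pre-incubated 10 min with compound, then challenged with EC80 carbachol (100 nM final); kinetic calcium read 4 min, peak/basal ratio.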

[13] = target: Muscarinic acetylcholine receptor M1 (Rattus norvegicus) (UniProt P08482); test: qHTS Assay for Antagonists of Acetylcholine Muscarinic M1 Receptor: Measurement of IP-One Response (AID 944; active = well fitted curve in the direction sought with a large enough effect; an effect the other way counts as inactive or inconclusive; also: nearly all actives have a fitted effect of over 75% in size; also: potency is read from the fitted curve at half-maximal effect)
Method in brief: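 CHO cells expressing rat M1 receptor, recovered overnight, were pre-incubated 10 min with compound, then stimulated 30 min with carbachol at EC80 (200 nM) in LiCl-containing buffer, pH 7.4. IP1 accumulation was read by HTRF (620/665 nm).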

[14] = target: Pyruvate kinase (Leishmania mexicana) (UniProt Q27686); test: qHTS Validation Assay for Inhibitors of Leishmania Mexicana Pyruvate Kinase (AID 945; active = well fitted curve in the direction sought with a large enough effect; an effect the other way counts as inactive or inconclusive;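 also: 0% = DMSO only neutral control wells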)
Method in brief: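 qHTS eight-point titrations against 0.2 nM LmPYK (E451W) in imidazole buffer pH 7.2 with 0.5 mM PEP, 0.1 mM ADP; 1 h, room temperature. Readout: PKLight luminescence, normalized to neutral DMSO wells.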

[15] = target: Pyruvate kinase PKM (Homo sapiens) (UniProt P14618); test: qHTS Assay for Activators of Human Muscle Pyruvate Kinase (AID 954; active = well fitted curve in the direction sought with a large enough effect, not every such curve was filed as active;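 also: 0% = uninhibited enzyme and -100% = no enzyme or full thiadiazolimine inhibition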)
Method in brief: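 Purified human PKM2 (0.1 nM) with 0.5 mM PEP (Km) and 0.1 mM ADP in 50 mM imidazole pH 7.2, KCl, MgCl2, 1 h at room temperature; ATP formed read by coupled luciferase luminescence. Normalized to no-enzyme/110 uM thiadiazolimine inhibition; 0.3 nM enzyme column for activation.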

[16] = target: Alpha-galactosidase A (Homo sapiens) (UniProt P06280); test: Counterscreen for Glucocerebrosidase Inhibitors: qHTS Assay for Human alpha-Galactosidase at pH 4.5 (AID 992; active = well fitted curve in the direction sought with a large enough effect; an effect the other way counts as inactive or inconclusive; also: 0% is about no effect)
Method in brief: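 Human enzyme (2 nM) with 80 uM 4-methylumbelliferyl alpha-D-galactopyranoside in 50 mM citric acid, 0.005% Tween-20, pH 4.5, 20 min at room temperature. Compounds 0.7 nM–77 uM; fluorescence Ex 365/Em 440 after pH 10 stop; AC50 from Hill fits.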

[17] = target: alpha-glucosidase (Oryza sativa, rice) (UniProt Q653V4); test: Counterscreen for Glucocerebrosidase Inhibitors: qHTS Assay for Rice alpha-Glucosidase at pH 5.0 (AID 997; active = well fitted curve in the direction sought with a large enough effect; an effect the other way counts as inactive or inconclusive;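 also: 0% = full activity with enzyme and -100% = basal without enzyme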)
Method in brief: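 Rice alpha-glucosidase (4 nM final) with 400 uM 4-methylumbelliferyl-alpha-D-glucopyranoside in citrate buffer pH 5.0, 20 min at room temperature, stopped at pH 10; fluorescence 365/440 nm, compounds 0.7 nM–77 uM, AC50 from Hill fits.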

[18] = NFAT Signaling Pathway (AID 444); conditions: Jurkat NFAT-bla M1, carbachol, beta-lactamase ratio, 5 h; at 7.69 µM (top of the series) unless noted
Method in brief: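 Jurkat cells with NFAT-driven β-lactamase reporter and co-expressed M1 receptor, stimulated with carbachol (final 1 uM, ~EC50), compound titration, 5 h at 37 °C. CCF4 loaded 1 h at RT; 460/530 nm ratio gave %activity and AC50.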

[19] = target: DNA polymerase iota (Homo sapiens) (UniProt Q9UNA4); test: qHTS for Inhibitors of Polymerase Iota: Confirmatory Assay for Cherry-picked Compounds (AID 720496; active = well fitted curve in the direction sought with a large enough effect; an effect the other way counts as inactive or inconclusive; also: potency is read from the fitted curve at half-maximal effect); conditions: Pol iota primer extension, TAMRA/BHQ fluorescence
Method in brief: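 Human Pol iota (10 nM) was preincubated 15 min at room temperature with compound, then started with 50 nM TAMRA/BHQ-2 quenched primer-template substrate. Fluorescence (ex 525/em 598 nm) was read at 0 and 10 min.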

[20] = target: DNA polymerase eta (Homo sapiens) (UniProt Q9Y253); test: qHTS for Inhibitors of Polymerase Eta: Confirmatory Assay for Cherry-picked Compounds (AID 720502; active = well fitted curve in the direction sought with a large enough effect; an effect the other way counts as inactive or inconclusive; also: potency is read from the fitted curve at half-maximal effect); conditions: Pol eta primer extension, TAMRA/BHQ fluorescence, 10 min
Method in brief: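 Strand-displacement fluorescence (525 nm excitation, 598 nm emission) was read kinetically at 0 and 10 min after adding 50 nM final TAMRA-reporter/BHQ-2-template substrate. Beforehand, 10 nM Pol eta had been exposed to compound for 15 min at room temperature.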

Chain of 3',5'-cyclic-AMP phosphodiesterase 4B (Homo sapiens) (Q07343 whole entry, looked up): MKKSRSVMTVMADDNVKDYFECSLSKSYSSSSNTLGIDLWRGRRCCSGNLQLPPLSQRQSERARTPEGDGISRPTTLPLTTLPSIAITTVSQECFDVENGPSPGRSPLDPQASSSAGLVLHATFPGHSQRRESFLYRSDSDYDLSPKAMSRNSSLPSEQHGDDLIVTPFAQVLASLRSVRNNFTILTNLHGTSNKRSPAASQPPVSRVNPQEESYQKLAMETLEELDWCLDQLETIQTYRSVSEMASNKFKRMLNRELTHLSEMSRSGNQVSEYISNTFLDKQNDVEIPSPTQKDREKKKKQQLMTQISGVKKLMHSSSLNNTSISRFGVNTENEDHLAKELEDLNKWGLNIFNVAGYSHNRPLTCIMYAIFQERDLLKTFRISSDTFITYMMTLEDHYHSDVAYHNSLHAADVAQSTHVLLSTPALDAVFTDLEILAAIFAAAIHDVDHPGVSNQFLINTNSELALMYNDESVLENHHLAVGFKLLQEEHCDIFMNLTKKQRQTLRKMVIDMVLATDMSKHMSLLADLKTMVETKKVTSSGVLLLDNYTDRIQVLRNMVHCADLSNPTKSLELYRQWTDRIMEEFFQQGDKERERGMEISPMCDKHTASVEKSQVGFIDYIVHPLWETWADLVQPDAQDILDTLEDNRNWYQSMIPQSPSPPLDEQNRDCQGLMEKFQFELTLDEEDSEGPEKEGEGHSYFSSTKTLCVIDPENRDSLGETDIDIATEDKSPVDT
Chain of Pyruvate kinase (Leishmania mexicana) (Q27686 2-499 E452W): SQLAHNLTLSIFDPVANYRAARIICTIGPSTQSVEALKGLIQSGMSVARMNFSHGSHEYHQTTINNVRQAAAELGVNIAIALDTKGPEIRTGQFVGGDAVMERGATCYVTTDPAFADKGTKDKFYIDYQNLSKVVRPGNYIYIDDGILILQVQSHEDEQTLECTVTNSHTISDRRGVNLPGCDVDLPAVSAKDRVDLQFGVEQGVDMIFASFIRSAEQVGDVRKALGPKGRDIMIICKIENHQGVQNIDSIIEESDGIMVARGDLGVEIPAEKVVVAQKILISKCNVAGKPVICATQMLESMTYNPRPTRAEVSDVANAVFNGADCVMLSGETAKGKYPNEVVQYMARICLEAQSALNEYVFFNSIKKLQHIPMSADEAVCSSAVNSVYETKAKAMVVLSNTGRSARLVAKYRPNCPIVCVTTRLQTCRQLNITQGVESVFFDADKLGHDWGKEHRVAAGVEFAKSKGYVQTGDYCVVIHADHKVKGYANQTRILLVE
Chain of Glucocorticoid receptor (Homo sapiens) (P04150 whole entry, looked up, the tested form may be a part): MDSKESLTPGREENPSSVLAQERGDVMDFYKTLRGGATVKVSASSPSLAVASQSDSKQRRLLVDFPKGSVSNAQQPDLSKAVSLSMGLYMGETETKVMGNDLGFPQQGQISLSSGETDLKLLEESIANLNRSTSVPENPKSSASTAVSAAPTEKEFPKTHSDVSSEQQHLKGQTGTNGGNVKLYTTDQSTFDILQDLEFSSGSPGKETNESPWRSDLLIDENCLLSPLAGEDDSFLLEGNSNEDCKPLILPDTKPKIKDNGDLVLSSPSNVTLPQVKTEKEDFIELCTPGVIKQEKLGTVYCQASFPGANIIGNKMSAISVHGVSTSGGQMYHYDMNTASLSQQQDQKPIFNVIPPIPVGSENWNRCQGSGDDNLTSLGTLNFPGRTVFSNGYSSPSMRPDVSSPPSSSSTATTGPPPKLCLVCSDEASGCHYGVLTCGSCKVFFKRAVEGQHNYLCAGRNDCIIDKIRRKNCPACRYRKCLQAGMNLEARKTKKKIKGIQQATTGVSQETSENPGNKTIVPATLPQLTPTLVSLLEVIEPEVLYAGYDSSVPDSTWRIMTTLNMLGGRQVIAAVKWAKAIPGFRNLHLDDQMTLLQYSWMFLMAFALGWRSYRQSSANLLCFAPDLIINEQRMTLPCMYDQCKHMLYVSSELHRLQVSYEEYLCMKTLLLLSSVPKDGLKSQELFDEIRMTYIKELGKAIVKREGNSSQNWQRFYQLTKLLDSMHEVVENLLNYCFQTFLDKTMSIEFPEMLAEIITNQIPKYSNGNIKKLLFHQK
Chain of Pyruvate kinase PKM (Homo sapiens) (P14618 whole entry, looked up): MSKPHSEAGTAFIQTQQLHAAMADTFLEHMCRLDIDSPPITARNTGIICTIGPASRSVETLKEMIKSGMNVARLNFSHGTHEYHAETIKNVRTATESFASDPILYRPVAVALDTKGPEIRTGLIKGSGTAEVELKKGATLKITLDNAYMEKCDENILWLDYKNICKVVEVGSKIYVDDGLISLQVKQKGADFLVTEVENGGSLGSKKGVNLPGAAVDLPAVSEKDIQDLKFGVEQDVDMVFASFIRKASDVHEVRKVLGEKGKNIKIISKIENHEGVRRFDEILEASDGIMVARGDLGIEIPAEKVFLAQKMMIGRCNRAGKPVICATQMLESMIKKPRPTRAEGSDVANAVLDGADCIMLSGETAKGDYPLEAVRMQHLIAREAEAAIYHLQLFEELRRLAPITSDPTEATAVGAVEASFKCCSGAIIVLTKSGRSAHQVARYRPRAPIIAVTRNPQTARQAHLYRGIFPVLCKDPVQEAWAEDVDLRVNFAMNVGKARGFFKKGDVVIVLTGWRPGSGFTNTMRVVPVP
Chain of Muscarinic acetylcholine receptor M1 (Rattus norvegicus) (P08482 whole entry, looked up): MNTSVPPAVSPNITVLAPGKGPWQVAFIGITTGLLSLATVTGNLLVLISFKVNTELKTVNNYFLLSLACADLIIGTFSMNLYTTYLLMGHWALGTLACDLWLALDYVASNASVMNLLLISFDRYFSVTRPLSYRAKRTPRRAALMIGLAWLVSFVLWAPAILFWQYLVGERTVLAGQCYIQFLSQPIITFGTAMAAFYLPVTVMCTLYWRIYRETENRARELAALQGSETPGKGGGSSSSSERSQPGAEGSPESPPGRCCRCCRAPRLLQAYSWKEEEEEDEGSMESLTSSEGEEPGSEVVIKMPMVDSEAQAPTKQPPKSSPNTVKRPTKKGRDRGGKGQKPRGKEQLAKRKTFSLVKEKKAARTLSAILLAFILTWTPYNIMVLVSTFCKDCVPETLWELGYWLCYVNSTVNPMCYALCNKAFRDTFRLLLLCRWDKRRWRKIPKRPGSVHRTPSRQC
Chain of Cytochrome P450 3A4 (Homo sapiens) (P08684 whole entry, looked up): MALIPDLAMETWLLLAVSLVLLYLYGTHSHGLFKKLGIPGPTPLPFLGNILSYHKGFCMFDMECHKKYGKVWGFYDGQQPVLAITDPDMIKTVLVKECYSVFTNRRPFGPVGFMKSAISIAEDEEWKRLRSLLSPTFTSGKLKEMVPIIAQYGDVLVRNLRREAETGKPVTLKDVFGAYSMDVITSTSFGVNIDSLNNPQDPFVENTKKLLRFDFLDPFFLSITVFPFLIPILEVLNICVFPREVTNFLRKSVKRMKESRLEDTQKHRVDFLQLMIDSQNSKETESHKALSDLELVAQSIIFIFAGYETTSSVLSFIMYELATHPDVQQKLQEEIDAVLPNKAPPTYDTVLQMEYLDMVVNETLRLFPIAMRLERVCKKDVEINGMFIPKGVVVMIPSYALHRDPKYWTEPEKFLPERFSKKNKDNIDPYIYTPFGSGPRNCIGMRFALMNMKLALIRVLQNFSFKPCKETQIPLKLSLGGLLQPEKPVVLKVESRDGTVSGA
Chain of Alpha-galactosidase A (Homo sapiens) (P06280 whole entry, looked up): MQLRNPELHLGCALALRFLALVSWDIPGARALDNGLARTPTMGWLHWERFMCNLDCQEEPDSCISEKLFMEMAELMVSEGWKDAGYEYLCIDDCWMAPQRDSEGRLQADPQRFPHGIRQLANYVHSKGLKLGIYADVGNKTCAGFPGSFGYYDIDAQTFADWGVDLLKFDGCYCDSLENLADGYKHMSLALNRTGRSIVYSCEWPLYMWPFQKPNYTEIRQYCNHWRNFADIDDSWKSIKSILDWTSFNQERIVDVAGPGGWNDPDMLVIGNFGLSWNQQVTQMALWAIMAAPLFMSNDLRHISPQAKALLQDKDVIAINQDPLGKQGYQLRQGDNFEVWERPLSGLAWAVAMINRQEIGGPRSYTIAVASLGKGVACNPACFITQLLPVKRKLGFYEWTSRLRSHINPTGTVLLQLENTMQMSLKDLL
Chain of Cytochrome P450 1A2 (Homo sapiens) (P05177 whole entry, looked up): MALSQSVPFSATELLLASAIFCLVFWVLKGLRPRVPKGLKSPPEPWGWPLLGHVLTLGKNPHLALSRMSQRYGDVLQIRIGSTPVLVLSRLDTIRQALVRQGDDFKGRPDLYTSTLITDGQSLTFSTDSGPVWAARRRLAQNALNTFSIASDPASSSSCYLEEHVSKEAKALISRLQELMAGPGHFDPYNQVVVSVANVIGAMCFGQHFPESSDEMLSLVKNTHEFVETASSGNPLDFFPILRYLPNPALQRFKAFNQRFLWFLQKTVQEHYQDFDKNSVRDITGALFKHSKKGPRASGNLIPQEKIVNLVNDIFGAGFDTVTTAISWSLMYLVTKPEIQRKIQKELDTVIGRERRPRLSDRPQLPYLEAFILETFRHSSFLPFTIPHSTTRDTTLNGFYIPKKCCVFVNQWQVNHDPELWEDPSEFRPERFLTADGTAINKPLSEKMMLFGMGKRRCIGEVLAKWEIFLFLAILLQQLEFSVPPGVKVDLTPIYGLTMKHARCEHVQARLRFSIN
Chain of Guanine nucleotide-binding protein G(i) subunit alpha-1 (Homo sapiens) (P63096 whole entry, looked up): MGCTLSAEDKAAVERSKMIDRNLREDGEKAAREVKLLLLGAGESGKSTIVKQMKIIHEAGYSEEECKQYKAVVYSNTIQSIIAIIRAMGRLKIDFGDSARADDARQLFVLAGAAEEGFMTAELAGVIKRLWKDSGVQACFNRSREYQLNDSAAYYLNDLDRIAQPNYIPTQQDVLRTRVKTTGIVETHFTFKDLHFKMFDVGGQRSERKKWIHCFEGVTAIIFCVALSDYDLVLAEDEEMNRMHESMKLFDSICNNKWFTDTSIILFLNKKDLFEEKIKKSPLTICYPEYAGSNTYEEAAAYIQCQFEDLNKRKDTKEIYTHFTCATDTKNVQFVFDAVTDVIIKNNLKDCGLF

C[C@@H](CN1CCC(Cc2ccccc2)CC1)[C@H](O)c1ccc(O)cc1
active: Potency [2] 12.6 µM | Potency [10] 10 µM | Potency [12] 5.62 µM | Potency [13] 7.08 µM
inactive: activity change, negative = inhibition [1] 7.29% [at 38 µM] | activity, negative = inhibition [3] -25.3% [at 38 µM] | Potency [4] > 46 µM | Potency [5] > 46 µM | Potency [6] | Potency [7] | outcome [8] | Potency [9] | outcome [11] | outcome [14] | outcome [15] | outcome [16] | Potency [17]

C[N+]1(CCC[N+]2(C)C[C@H]3[C@H](C2)[C@H]2C=C[C@@H]3CC2)CCOCC1 (stereo partly drawn)
inactive: activity change, negative = inhibition [1] 0.978% | Potency [2] | activity change, negative = inhibition [18] 1.42% | Potency [4] > 46 µM | Potency [6] | Potency [7]

COc1cc([C@H](Cc2ccccc2)NC(C)=O)oc(=O)c1
active: Potency [19] 37.7 µM | Potency [20] 23.9 µM

C[C@H](C(=O)c1ccncc1)c1ccccn1
inactive: activity change, negative = inhibition [1] 0.391% | activity change, negative = inhibition [18] -8.81% | activity, negative = inhibition [3] 8.11% | Potency [4] > 46 µM | Potency [5] > 9.22 µM | Potency [6] | Potency [7] | Potency [10]

CCCC(c1cc(C(C)(C)C)c(O)cc1C)c1cc(C(C)(C)C)c(O)cc1C
inactive: activity change, negative = inhibition [1] 28.1% | activity change, negative = inhibition [2] -12.3% [at 2.29 µM] | activity, negative = inhibition [3] 4.1% | Potency [4] > 46 µM | Potency [5] > 9.22 µM | Potency [6] | Potency [7]

COc1ccc(CCN(C)CCC[C@@](C#N)(c2cc(OC)c(OC)c(OC)c2)C(C)C)cc1OC
inactive: activity change, negative = inhibition [1] 2.08% [at 38 µM] | activity change, negative = inhibition [18] -29.4% [at 38 µM] | activity, negative = inhibition [3] -12.4% [at 38 µM] | Potency [4] > 46 µM | Potency [5] > 46 µM | outcome [8] | outcome [11] | Potency [13] | outcome [14] | outcome [15] | outcome [16] | Potency [17]

COc1ccc(-c2nc3cnc(N4CCNCC4)nc3n(Cc3cccc(OC)c3)c2=O)cc1
inactive: Potency [4] > 9.22 µM | Potency [5] > 46 µM | Potency [7] | Potency [10]
active: activity change, negative = inhibition [1] 109% [activator] | activity change, negative = inhibition [18] 101% [activator]

C[N+](C)(C)c1cc2c(nn1)Nc1ccccc1S2
active: Potency [2] 2 µM
inactive: activity change, negative = inhibition [1] -0.66% | activity, negative = inhibition [3] 19.9% | Potency [4] > 46 µM | Potency [5] > 9.22 µM | Potency [6] | Potency [7]

CN[C@@H](CC(C)C)C(=O)N[C@@H]1C(=O)N[C@H](CC(N)=O)C(=O)N[C@H]2C(=O)N[C@H]3C(=O)N[C@H](C(=O)N[C@H](C(=O)O)c4cc(O)cc(O)c4-c4cc3ccc4O)[C@H](O)c3ccc(c(Cl)c3)Oc3cc2cc(c3O[C@@H]2O[C@@H](CO)[C@@H](O)[C@@H](O)[C@H]2O[C@H]2C[C@](C)(N)[C@H](O)[C@H](C)O2)Oc2ccc(cc2Cl)[C@@H]1O
inactive: activity change, negative = inhibition [1] -0.977% [at 38 µM] | activity change, negative = inhibition [18] 0.625% [at 38 µM] | activity, negative = inhibition [3] 4.5% [at 38 µM] | Potency [4] > 46 µM | Potency [5] > 46 µM | Potency [6] | Potency [7] | outcome [8] | outcome [11] | outcome [14] | outcome [15] | outcome [16] | Potency [17]
